In PubChem BioAssay AID1794808 (University of Kansas High Throughput Screening Laboratory, 2022):
Screen size: about 210,000 compounds; about 520 (0.25%) were called active. The list comes from a sample in which actives are over-represented; it also holds similar structures and randomly drawn compounds. A number with no mark means an inactive call. Cut-off read from the data, not from the text of the source: active = inhibition above about 50%; inactive = the rest.

The molecules below were run on Plasmodium falciparum apicoplast DNA polymerase (apPOL) (assay: Pf-apPOL inhibitors, biochemical, fluorescence (AID 1794808)). Conditions: Recombinant Pf-apPOL, molecular beacon fluorescence, 1.5 h; at 10 µM; active compounds read high.
With `CCCCC1(c2ccccc2)C(=O)NC(=O)NC1=O` the inhibition was 81.2% (active). With `CCC1(c2ccccc2)C(=O)NC(=O)N(C)C1=O` (stereo not given) the inhibition was -0.8%. `CCn1cc(C(=O)NCc2cccc(C)c2)c2cccnc21` gave an inhibition of -12.8%. `CCC1(c2ccccc2)C(=O)NC(=O)N(C(=O)c2ccccc2I)C1=O` (stereo not given) was tested, and the inhibition was -1.8%. `Cc1nnc(SCc2nc3ccccc3c(=O)n2-c2ccccc2Cl)s1` showed an inhibition of 0.3%.
